SIRT5 block: blocks human SIRT5 desuccinylation of peptide | Purified SirT5, succinyl-peptide AMC, trypsin-coupled fluorescence | inhibition, % at 15 µM | 330,000 tested, 1.1% active; in the data active means inhibition above about 15%
ERAP1 inh: inhibitors of human ERAP1 aminopeptidase; inhibition, % at 10.7 µM; AID 652197; recombinant ERAP1, Leu-AMC fluorescence, 60 min; Q9NZ08; 340,000 tested, 0.15% active;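 active means mean replicate inhibition of at least 30%, or all replicates individually reaching that 30% level; inactive means mean below 30% and not every replicate reaching it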
Casp6 inh: blocks human caspase-6 cleavage activity | P55212 | 350,000 tested, 0.53% active | purified caspase-6, Z-VEID-R110 cleavage fluorescence | inhibition, % at 12.5 µM;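 active means mean inhibition across replicates at least about 35%, with every replicate also reaching that limit, limit read from the data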
Target sequence (P55212 24-179 limits assumed): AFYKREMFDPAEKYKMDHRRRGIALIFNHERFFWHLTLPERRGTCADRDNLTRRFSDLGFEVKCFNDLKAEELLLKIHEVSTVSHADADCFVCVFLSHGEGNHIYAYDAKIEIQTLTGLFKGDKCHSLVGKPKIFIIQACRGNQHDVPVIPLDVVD
Target sequence (P55212 194-293 limits assumed): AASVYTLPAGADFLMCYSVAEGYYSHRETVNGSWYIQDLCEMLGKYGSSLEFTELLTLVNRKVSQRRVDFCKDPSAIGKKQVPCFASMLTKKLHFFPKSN
GSIS activator: GLuc luminescence reporter in INS-1E cells, primary screen for activators of glucose-dependent secretion of insulin | 370,000 tested, 0.61% active | activation, % at 16.6 µM | INS-1E GLuc reporter insulin secretion, 2-3 h;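 active means lowest replicate activation of at least 40%, so every replicate reaches that level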
FGF22 binding: FGF22 (human) thermal shift binding | recombinant FGF22 thermal shift, SYPRO orange fluorescence; percent of sucrose octasulfate shift, DMSO zero | activity (Tm shift, normalised), % at 9.99 µM | Q9HCT0 | 340,000 tested, 1.5% active;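 active means mean Tm shift, scaled 0 neutral to 100 positive control, at about 1.3% or above, every replicate too, limit read from the data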
Target sequence (Q9HCT0 whole entry, looked up): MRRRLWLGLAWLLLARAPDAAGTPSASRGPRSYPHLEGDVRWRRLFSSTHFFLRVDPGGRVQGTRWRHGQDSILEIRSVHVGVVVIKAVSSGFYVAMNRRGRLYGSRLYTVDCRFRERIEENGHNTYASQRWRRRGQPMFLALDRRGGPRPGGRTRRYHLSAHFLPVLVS
Numbers stand for hits; i = inactive; nt = no result shown; ! = a repeat was not active. Only some compounds are listed: those with a hit (about 3.3% of all), similar ones and a draw of the others.

SMILES | SIRT5 block | ERAP1 inh | Casp6 inh | GSIS activator | FGF22 binding
C=CCn1c(SCC(=O)NCc2ccc3c(c2)OCO3)nc2scc(-c3ccc(F)cc3)c2c1=O | nt | nt | nt | 112 | nt
CCNC(=O)C[C@H]1CC[C@H]2[C@H](COc3ccc(NC(=O)Nc4ccccc4Cl)cc3C(=O)N2C)O1 | i | i | i | i | i
CCN1CCN(C2=C(NS(=O)(=O)c3ccc(Br)cc3)C(=O)c3ccccc3C2=O)CC1 | i | i | 68 | i | i
Cn1ccc(C(=O)Nc2cccnc2Cl)n1 | i | i | i | i | i
CC(C)(C)NC(=O)CN(Cc1cccs1)C(=O)CNS(=O)(=O)c1ccc(F)cc1 | i | i | i | i | 43
C[C@@H]1CN([C@H](C)CO)C(=O)c2cccc(NC(=O)CCCCCC(=O)Nc3ccccc3N)c2O[C@H]1CN(C)Cc1ccc(-c2ccccc2)cc1 | 16.6 | i | i | i | i
COc1ccc(C(=O)OCCN2CCCCC2)cc1 | 25 | i | i | i | i
Cc1ccc(S(=O)(=O)Nc2ccccc2C(=O)NCC2CCCO2)cc1 (configuration not stated) | i | i | i | i | i
COc1cc(C2N(C)CCC3(OCCO3)C2(C)C)cc(OC)c1OC (configuration not stated) | nt | nt | nt | 48 | nt
Cc1ccccc1-c1ccc(C2[C@@H]3CN(S(=O)(=O)c4ccccc4C)C[C@H]2N3)cc1 (some centres not stated) | i | i | i | 179! | nt
CO[C@@H]1CN(C)C(=O)c2ccc(NC(=O)C3CCCCC3)cc2OC[C@@H](C)N(C)C[C@H]1C | nt | nt | nt | i | nt
COc1ccc2c3c(n(C)c2c1)[C@H](CO)N(CC1CCOCC1)CC31CN(C(=O)Nc2ccccc2)C1 | i | i | i | i | i
COc1ccccc1NC(=O)CSc1nnc(Cc2ccccc2)o1 | i | i | i | nt | i
CC(C)NC(=O)N(C)C[C@@H]1Oc2ccc(NS(=O)(=O)c3cn(C)cn3)cc2CC(=O)N([C@H](C)CO)C[C@@H]1C | i | i | i | i | i
CCOc1ccc(/C=C/C(=O)OCC(=O)Nc2cccc(S(=O)(=O)N3CCCC3)c2)cc1 | i | i | i | i | i
CCNC(=O)[C@@H]1[C@@H](CO)[C@@H]2Cn3c(cccc3=O)[C@@H]2N1CC1CCCCC1 | nt | nt | nt | i | nt
C[C@@H]1CN([C@H](C)CO)C(=O)Cc2cc(NC(=O)CCN3CCOCC3)ccc2O[C@@H]1CN(C)S(=O)(=O)c1ccccc1 | i | i | i | i | i
Cc1nnc(SCC(=O)N(C)C2CCCCC2)n1C | i | i | 55.2 | i | i
O=Cc1ccc(F)c([B-](F)(F)F)c1 | nt | i | i | i | 43
C[C@H]1CN([C@@H](C)CO)S(=O)(=O)c2ccc(/C=C/c3ccccc3)cc2O[C@@H]1CN(C)C(=O)Nc1cc(F)ccc1F | nt | nt | nt | i | nt
COc1ccc(/C=C/C(=O)O)cc1S(=O)(=O)NC1CCS(=O)(=O)C1 (configuration not stated) | i | i | i | i | 44
C[C@H](CO)N1C[C@H](C)[C@H](CN(C)C(=O)Nc2ccccc2)Oc2ccc(NC(=O)Cn3cnnn3)cc2C1=O | i | i | i | i | i
O=C(O)c1cc(O)c2c(c1)[C@H]([C@H]1c3cc(C(=O)O)cc(O)c3C(=O)c3c(O[C@@H]4O[C@H](CO)[C@@H](O)[C@H](O)[C@H]4O)cccc31)c1cccc(OC3O[C@H](CO)[C@@H](O)[C@H](O)[C@H]3O)c1C2=O (some centres not stated) | i | i | 82.8 | i | i
CO[C@H]1CN(C)C(=O)c2ccc(NS(C)(=O)=O)cc2OC[C@H](C)N(CC2CCCCC2)C[C@H]1C | i | i | i | i | i
C[C@@H]1CN([C@@H](C)CO)S(=O)(=O)c2ccc(C#Cc3ccc(F)cc3)cc2O[C@@H]1CN(C)C(=O)NC1CCCCC1 | 16 | i | i | i | i
SMILES | SIRT5 block | ERAP1 inh | Casp6 inh | GSIS activator | FGF22 binding
O=C(Nc1ccc(Cl)cc1)N1C[C@H]2[C@@H](c3ccccc31)[C@@H](CO)N2CC1CCCC1 | i | i | i | i | i
CC(Oc1ccc2ccccc2c1)C(=O)N/N=C/c1cccnc1 (configuration not stated) | i | i | nt | i | i
CN(C)C(=O)c1cccc(-c2ccc3c(c2)[C@H]2[C@H](CCN2C(=O)Nc2cccc(F)c2)[C@@H](CO)N3C)c1 | nt | nt | nt | i | i
COc1cccc(CNC(=O)[C@@H]2CCCN2)c1 | 25.0 | i | i | i | i
CC(C)(C)c1ccc(C(=O)N/C(=C\c2ccco2)C(=O)O)cc1 | i | i | i | i | i
Oc1ccc(N=Nc2ccccc2-c2nn[nH]n2)c(O)c1 | 17.3 | i | i | i | i
CO[C@H]1CN(C)C(=O)c2ccc(NC(=O)c3ccc(F)cc3)cc2OC[C@H](C)N(C)C[C@H]1C | i | nt | nt | i | nt
COc1ccc(N=Nc2c(N)nn(C)c2N)cc1 | nt | i | i | i | 44
FC(F)(F)c1ccccc1NC(=S)NC1CCN(Cc2ccccc2)CC1 | i | i | i | i | 44
C[C@H]1CN([C@@H](C)CO)S(=O)(=O)c2ccc(/C=C/c3ccccc3)cc2O[C@@H]1CN(C)C(=O)Nc1ccc(F)cc1 | 28 | i | i | i | i
O=C1NN(c2ccccc2)C(=O)/C1=C/c1ccc(Sc2ccc(Cl)cc2)o1 | i | i | 40 | nt | i
CCOC(=O)C1CCN(C(=O)c2c(-c3ccccc3)noc2C)CC1 | i | i | i | i | 43
O=C1C=CC(=O)N1CCCCCCN1C(=O)C=CC1=O | nt | nt | nt | 202.1 | nt
COC(=O)C1=C(C)N(Cc2cccc(C(F)(F)F)c2)C(=NCc2ccc3c(c2)OCO3)NC1c1ccc(F)cc1 (configuration not stated) | i | i | i | i | i
O=S(=O)(c1ccccc1)N1CC2(C1)[C@H](c1ccccc1)[C@H](CO)N2CCC(F)(F)F | 17 | i | i | i | i
Nc1nc(SCC(=O)O)[nH]c(=O)c1NC(=O)c1ccccc1F | i | i | i | i | 43.0
O=C(C[C@@H]1CC[C@H]2[C@@H](COC[C@@H](O)CN2C(=O)c2ccccc2F)O1)NCc1ccc(Cl)cc1 | i | i | i | i | i
CC(C)C#Cc1ccc2c(c1)O[C@H](CN(C)C(=O)NC(C)C)[C@H](C)CN([C@@H](C)CO)S2(=O)=O | nt | nt | nt | i | i
COc1cc(C(=O)N[C@@H](C)C(=O)N2CCC3(CC2)NCCc2[nH]cnc23)cc(OC)c1OC | i | i | i | i | i

Screening results as filed in PubChem BioAssay.
